The source of these data is PubChem BioAssay AID651819 (National Center for Advancing Translational Sciences (NCATS), 2012).

In all, about 360,000 compounds went through this assay and about 1,100 (0.31%) were called active. No stated cut-off is given here; in the data, active means activity change below about -30%; inactive means the rest. What follows is part of a selection rich in actives, with near analogues and random picks from the rest.
On the % scale 0 is the no-effect control and ±100 the full control effect.

This test concerns cytosolic chaperonin (CCT/TRiC complex). Nature of the test: High-Throughput Screening for Modulators of Cytosolic Chaperonin Activity. The following applies: purified chaperonin ATPase assay, HTRF ADP detection, 30 min; stronger effect = lower value. In a few lines:
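Nucleotide hydrolysis assay: TRiC at 20–40 nM final (set by batch activity) with 10 uM ATP, 30 min at 37 °C, in presence of 76 uM compound. Detection by competitive ADP HTRF, 30 min ambient.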
In general terms: In TR-FRET formats the signal depends on donor and acceptor labels being close together.
For `CCOCCCN1C(=O)C2C(C(=O)Nc3ccc(OCC)cc3)C3C=CC2(O3)C1C(=O)NC1CCCCC1` (stereo unspecified), the activity change was -2.83% (inactive).

As for `O=C(NCc1cccnc1)c1cnc2ccccc2n1`, the activity change was -37.4% (active).

As to `CCCCC(CC)CNC(=O)CCCCn1c(=O)[nH]c2ccsc2c1=O` (stereo unspecified), the activity change was 1.33% (inactive).

Consider `O=C(CCn1nnc2ccccc21)OCC(=O)c1ccc([N+](=O)[O-])cc1`, for which the activity change is 1.01% (inactive).

Turning to `COc1ccc(CC(=O)c2ccc(O)cc2O)cc1OC`, the activity change was -38.8% (active).

Turning to `COC(=O)Nc1ncc(CN2C(=O)c3ccccc3C2=O)s1`, the activity change was -0.4% (inactive).

Consider `Cc1cccc(-n2c(SCC(=O)Nc3cccc(S(=O)(=O)NC4=NCCCCC4)c3)nc3ccccc3c2=O)c1C`, for which the activity change is -6.85% (inactive).

Consider `Cc1ccc(C)c(N2CCN(C(=O)CCCCCn3c(=S)[nH]c4ccc(N5CCOCC5)cc4c3=O)CC2)c1`, for which the activity change is 1.65% (inactive).

For `Cc1ccc(C2C(C#N)C(C#N)N3CCCN23)cc1` (stereo unspecified), the activity change is 0.118% (inactive).

As for `CCn1cc(C(=O)NCCO)c(=O)c2cc(F)c(N3CCN(C)CC3)cc21`, the activity change is -0.12% (inactive).

Consider `O=C(CSCc1c(F)cccc1Cl)NCC1CCCO1` (stereo unspecified), for which the activity change was -0.136% (inactive).

Regarding `O=C(Nc1ccccc1-c1nnn(CC(=O)N2CCCc3ccccc32)n1)c1cccc(Cl)c1`, the activity change was -0.628% (inactive).

On to `CCc1ccc(C(=O)N2CCN(S(=O)(=O)c3sc(C(=O)O)c(C)c3C(=O)O)CC2)cc1`, for which the activity change was -1.96% (inactive).

As for `CCc1nc2sc3c(Cl)ncnc3c2c2c1CCCC2`, the activity change was -2.15% (inactive).

For `CCOC(=O)N/N=C1\CC(C)S(=O)(=O)c2ccc(Cl)cc21` (stereo unspecified), the activity change was -3.43% (inactive).

Consider `CC(=O)c1ccc(NC(=O)CCc2nnc3ccc(NCc4ccco4)nn23)cc1`, for which the activity change is -1.16% (inactive).

For `O=C1C2C3C=CC(C3)C2C(=O)N1c1ncc([N+](=O)[O-])s1` (stereo unspecified), the activity change was -1.62% (inactive).

For the molecule `O=C1CS(=O)CN1c1ccc(Oc2ccccc2)cc1` (stereo unspecified), the activity change was -3.89% (inactive).

For the molecule `COC(=O)[C@@]1(Cc2ccc(F)cc2)[C@H]2c3cc(C(=O)N(C)C)n(CCc4c[nH]c5ccc(OC)cc45)c3C[C@H]2CN1C(=O)c1ccccc1`, the activity change was -0.685% (inactive).

In the case of `Cn1nc([N+](=O)[O-])nc1Sc1ccc(C(C)(C)C)cc1`, the activity change is -4.31% (inactive).

As for `Cc1ccc(-c2c(C)n([O-])c3c([n+]2=O)CCC3)cc1`, the activity change is -0.716% (inactive).

With `CC(=O)c1cc2c(cc1NC(=O)Cn1nc(-c3ccc(F)cc3)ccc1=O)OCO2`, the activity change is -31.8% (active).

For `CN1CCN(c2cc3c(cc2F)c(=O)c(C(=O)O)cn3CCF)CC1`, the activity change is -35.1% (active).

Take `O=C(CCc1nnc2ccc(NCc3ccco3)nn12)Nc1cc(F)ccc1F`: the activity change was -33.9% (active).

With `O=C1N[C@H](Cc2ccccc2)C(=O)N[C@H]1Cc1cn(S(=O)(=O)c2ccccc2)c2ccccc12`, the activity change was -2.61% (inactive).

As for `CCc1ccccc1NC(=O)Cc1cn(C)c2ccccc12`, the activity change was -2.82% (inactive).

Take `O=C1/C(=C\c2cccnc2)CN(Cc2ccccc2)C/C1=C\c1cccnc1`: the activity change is -1.65% (inactive).

With `O=C(Cc1ccccn1)c1ccc(O)cc1O`, the activity change was -0.381% (inactive).

As to `CCCCCCn1cc(C(=O)O)c(=O)c2cc(F)c(N3CCCCC3)cc21`, the activity change is -2.93% (inactive).

As to `O=C(NCCCNC(=O)NC1CCCCC1)NC1CCCCC1`, the activity change is -1.85% (inactive).

Take `COC(=O)C[C@H]1C[C@@H]2c3cc(N(C)C)ccc3O[C@@H]2[C@H](CO)O1`: the activity change was -1.3% (inactive).

Regarding `Nc1nonc1-n1nnc(C(=O)N/N=C/c2cc(Br)ccc2O)c1CSC1=NCCS1`, the activity change was 1.21% (inactive).

As for `O=C(Nc1ccccc1-c1nnn(CC(=O)N2CCN(c3ccccc3)CC2)n1)c1cccs1`, the activity change was -3.64% (inactive).

Consider `COc1ccc(NC(=O)C2CCC(CNS(=O)(=O)c3csc(C(N)=O)c3)CC2)cc1OC` (stereo unspecified), for which the activity change was -80.6% (active).

For the molecule `CN(C)S(=O)(=O)c1cccc(-c2nn(-c3ccccc3)cc2/C=C2\SC(=S)N(CC(=O)O)C2=O)c1`, the activity change is -61.8% (active).

Regarding `O=C(NC(=O)c1cc(OCC(F)(F)F)ccc1OCC(F)(F)F)Nc1ccccc1`, the activity change was -0.0973% (inactive).

As for `C[C@H]1Cn2cnc(C(=O)N[C@H](C)c3ccccc3)c2C(=O)N1`, the activity change was -0.974% (inactive).

For the molecule `CC(C)NC(=O)CCCn1c(=S)[nH]c2cc3c(cc2c1=O)OCO3`, the activity change is -1.56% (inactive).

Consider `CC(=O)Nc1ccc(NC(=O)C(NS(=O)(=O)c2ccc3c(c2)OCCO3)C(C)C)cc1` (stereo unspecified), for which the activity change is -1.81% (inactive).

Regarding `COC(=O)c1ccc(COc2cc([N+](=O)[O-])cc3cccnc23)cc1`, the activity change was -0.442% (inactive).

Take `Cc1ccc2nc(SCC(=O)NC3CCCC3)[nH]c2c1`: the activity change was -1.34% (inactive).
